Results from PubChem BioAssay (NCI).
The panel holds about 83,000 compounds, 20% with a hit somewhere; the sample as a whole holds those more often.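 The endpoint reported here, percent growth, reads 100 for growth as untreated, 0 for no net growth and -100 for all cells dead.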 The source made the active and inactive calls. The calls were made as follows: active = growth percent below 10; inactive = the rest.

Each molecule was assayed on BT-549 breast (assay: NCI-60 one-dose screen, 48 h (100 = growth as untreated, 0 = no growth, -100 = all killed)). Conditions: 10 µM unless noted.
With `Cc1ccc(CCC(=O)Nc2ncc(Cc3cc(Cl)ccc3Cl)s2)o1` the growth was 3.48% (active). In the case of `c1ccc2c(c1)nc(CN1CCOCC1)n1cc(N3CCCC3)nc21`, the growth is reported as 100% (inactive). In the case of `COc1ccc(-c2c(N)n[nH]c2-c2ccc(Cl)cc2O)cc1OC`, the growth is reported as 105% (inactive). For `COc1cc2nc(Cl)nc(Nc3ccc(S(=O)(=O)Nc4nccs4)cc3)c2cc1OC`, the growth was 95.1% (inactive). `CS(=O)c1cccc(-c2ccc3nc(N)n(-c4ccc(C(F)(F)F)cc4)c(=O)c3c2)c1` (stereo not drawn) was tested, and the growth was 99.4% (inactive). For `NCCCNc1nc2ccccc2c2c(=O)c3cccc(Cl)c3sc12`, the growth was 76.6% (inactive). `CCCCCCCCCCCCCCCCCC1=NCCN1CCOC1=C(Cl)C(=O)c2ccccc2C1=O` was tested, and the growth was 68% (inactive). For `Cc1ccc(Nc2ccc(Nc3ccc(C)cc3)c3c2C(=O)c2cccc(O)c2C3=O)cc1`, the growth was 113% (inactive). For `O=Cc1c[nH]c2ccc(-c3csc4ccccc34)cc12`, the growth was 38.5% (inactive). For `COc1ccc2[nH]c(O)c(/C=c3/cc4c(c(-c5cc(OC)c(OC)c(OC)c5)n3)=Nc3ccccc3-4)c2c1`, the growth was 69.5% (inactive). `NC(=N\N=C/c1cccc([N+](=O)[O-])c1)/C(N)=N\N=C/c1cccc([N+](=O)[O-])c1` was tested, and the growth was -14.9% (active). In the case of `NS(=O)(=O)c1cnccc1Sc1ccncc1S(N)(=O)=O`, the growth is reported as 96.4% (inactive). In the case of `COc1ccc(CN2C(=O)C(Cl)=C(Nc3cccc(C(F)(F)F)c3)C2=O)cc1`, the growth is reported as 26.3% (inactive). `O=C(/C=C/c1ccco1)c1ccc(Nc2nc(Nc3ccc(F)cc3)nc(Nc3ccc(Cl)cc3)n2)cc1` was tested, and the growth was 78.7% (inactive). For `CCC1(C2CCCC2)NC(=O)NC1=O` (stereo not drawn), the growth was 95.3% (inactive). `COc1cc2c(cc1-c1c(C)noc1C)ncc1nc(C3CCC(F)(F)CC3)n(C3CCC(OC(F)F)CC3)c12` (stereo not drawn) was tested, and the growth was 79.2% (inactive). `O=C1Nc2ccc(F)cc2C12Nc1cc(Cl)ccc1S2` (stereo not drawn) was tested, and the growth was 67.7% (inactive). `COc1cccc(-c2nn(-c3ccccc3)cc2-c2ccnc(NCCNC(=O)Nc3ccc(Cl)c(Cl)c3)c2)c1` was tested, and the growth was -4.67% (active). `O=C(Nc1ccccc1Cl)Oc1ccc(-c2ccccc2)cc1` was tested, and the growth was 113% (inactive). `O=c1c2c3c(sc2n2c(-c4cn(-c5ccccc5)nc4-c4ccc(Cl)cc4)nnc2n1Cc1ccccc1)CCCC3` was tested, and the growth was 103% (inactive). `CCOC(=O)c1c2ncccc2n2c(=O)n(-c3ccccc3C)nnc12` was tested, and the growth was 104% (inactive). With `C=C1C(=O)O[C@H]2[C@H]1CC/C(COC(=O)C(=O)c1c[nH]c3ccccc13)=C\CC[C@@]1(C)O[C@@H]21` the growth was -67.3% (active). `CCCCOc1nc2ccccc2cc1C1CNC(=O)c2ccccc2N1` (stereo not drawn) was tested, and the growth was 41% (inactive). In the case of `CCCCCCCC/C=C\CCCCCCCCOc1ccccc1CC(=O)NCC[N+](C)(C)C`, the growth is reported as 77.4% (inactive). With `O=C1NC(=Nc2ccc(Cl)cc2)S/C1=C\c1cn(-c2ccccc2)nc1-c1ccccc1` the growth was 84.3% (inactive). For `CC(C)(C)CC(C)(C)Nc1c(-c2ccncc2)nc2cnccn12`, the growth was 98.6% (inactive). With `Fc1ccc(CNc2c3ccccc3nc3ccccc23)cc1F` the growth was 68.2% (inactive). For `Cc1cc(NCc2cc(Nc3ccnc4cc(Cl)ccc34)ccc2F)nc(N2CCN(c3ccccc3)CC2)n1`, the growth was 70.1% (inactive). In the case of `COc1ccc2c(c1)O/C(=C\c1cccc(OCC(=O)Nc3nc4ccccc4s3)c1)C2=O`, the growth is reported as -51.7% (active). With `CC(CN1CCCCC1)C(=O)c1ccccc1` (stereo not drawn) the growth was 116% (inactive). For `CCN(CC)CCCNc1ccc(Nc2ccc(OC)cc2)cc1`, the growth was 59% (inactive). `C=C1C(=O)O[C@H]2[C@H]1CC/C(CNC(=O)/C=C/c1ccc(Cl)cc1Cl)=C\CC[C@@]1(C)O[C@@H]21` was tested, and the growth was -53.1% (active). `COc1cc(/C=C/C(=O)c2ccc(Nc3nc(Nc4ccc(F)cc4)nc(Nc4ccc(Cl)cc4)n3)cc2)cc(OC)c1OC` was tested, and the growth was 54.8% (inactive). In the case of `O=C1Nc2ccccc2/C1=C/c1cn(C(=O)c2c(Cl)cccc2Cl)c2ccccc12`, the growth is reported as 51.7% (inactive). With `O=C(c1ccccc1)c1c(/C=C/c2ccc(Cl)cc2)nc2ccccc2c1/C=C/c1cccs1` the growth was 99.3% (inactive). `CCCc1cc2c(=O)c(C(=O)OC)c[nH]c2cc1N(CC)CC` was tested, and the growth was 93.5% (inactive). For `Clc1ccc(-c2c3ccc(=[N+]4CCCCC4)cc-3oc3cc(N4CCCCC4)ccc23)cc1`, the growth was -93.5% (active). With `Cc1ccccc1NC(=O)N/C(N)=N/c1nc(-c2cccc([N+](=O)[O-])c2)cs1` the growth was 51% (inactive).
